The nature of this assay: qHTS drug screen for cell cycle checkpoint inhibitors in PARPi-resistant BRCA-mutant ovarian cancer cell lines. (AID 1963452). Conditions: PEO1/OlaR viability, CellTiter-Glo luminescence, 96 h; for Z-AUC: stronger effect = lower value. The method in brief:
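PEO1, PEO4 and PEO1/OlaR ovarian cancer cells, 600 per well, exposed 96 h at 37C to a dilution series. Viability read by CellTiter-Glo luminescence, normalized to DMSO and empty wells; activity summarized as Z-AUC.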
In general terms: qHTS replaces the single test concentration by a dilution series.

The mark [1] stands for this setting: measured here: PEO1 parental Z-AUC.

Active and inactive are the calls of the source. Calls come from the whole dose curve.
Potency is the fitted concentration of half-maximal effect.

As for `Nc1ccn([C@@H]2O[C@H](CO)[C@@H](O)C2O)c(=O)n1` (stereo partly specified), the Z-AUC was -1.18 (inactive). In addition, the Z-AUC under setting [1] is -1.27. For the same compound, the Z-AUC (measured here: PEO4 Z-AUC) is -0.431.

With `COC(=O)C1=C(C)NC(C)=C(C(=O)OCCCN2CCC(c3ccccc3)(c3ccccc3)CC2)C1c1cccc([N+](=O)[O-])c1` (stereo unspecified), the Z-AUC was 0.516 (inactive). Further, under setting [1], the Z-AUC was 0.68. For the same compound, the Z-AUC (measured here: PEO4 Z-AUC) amounted to 0.403.

Turning to `CCOC(=O)C1=C(O)C(=O)N(Cc2ccccc2)C1`, the Z-AUC is 1.25 (inactive). In addition, under setting [1], the Z-AUC worked out at 1.01. In addition, the Z-AUC (measured here: PEO4 Z-AUC) worked out at 1.38.

For the compound `CCN(CCO)CCCC(C)Nc1ccnc2cc(Cl)ccc12` (stereo unspecified), the Z-AUC was 1.8 (inactive). Also, the Z-AUC under setting [1] was determined as 1.41. Also, the Z-AUC (measured here: PEO4 Z-AUC) amounted to 1.84.

For the compound `Cc1ncc([N+](=O)[O-])n1CC(C)O` (stereo unspecified), the Z-AUC is 0.202 (inactive). Under setting [1], the Z-AUC is 1.06. For the setting “measured here: PEO4 Z-AUC”, the Z-AUC was found to be 0.768.

As for `Cc1nc(-c2ccc(OCC(C)C)c(C#N)c2)sc1C(=O)O`, the Z-AUC is 0.79 (inactive). The Z-AUC under setting [1] came to 0.0163. Further, the Z-AUC (measured here: PEO4 Z-AUC) is 0.327.

For the compound `Cc1ccc(S(=O)(=O)NC(=O)NN2CC3CCCC3C2)cc1` (stereo unspecified), the Z-AUC was 1.31 (inactive). Besides, the Z-AUC under setting [1] was 0.956. In addition, the Z-AUC (measured here: PEO4 Z-AUC) worked out at 1.09.

For the compound `CS(=O)(=O)OCCCCOS(C)(=O)=O`, the Z-AUC was 0.989 (inactive). The Z-AUC under setting [1] came out at 0.976. Besides, the Z-AUC (measured here: PEO4 Z-AUC) was found to be 1.46.

Take `CN(C)c1ccc(O)c2c1C[C@H]1C[C@H]3[C@H](N(C)C)C(=O)C(C(N)=O)=C(O)[C@@]3(O)C(=O)C1=C2O`: the Z-AUC was 0.306 (inactive). Moreover, under setting [1], the Z-AUC was found to be 0.206. In addition, the Z-AUC (measured here: PEO4 Z-AUC) came out at 0.369.

On to `CCN(CC)CCOc1ccc(Nc2ncc3cc(-c4c(Cl)cccc4Cl)c(=O)n(C)c3n2)cc1`, for which the Potency is 155 nM (active). For the same compound, under setting [1], the Z-AUC was -1.55. Moreover, the Z-AUC (measured here: PEO4 Z-AUC) is -1.25.

`CC(C)(S)[C@@H](N)C(=O)O`: the Z-AUC was 0.193 (inactive). In addition, under setting [1], the Z-AUC was 0.891. Moreover, the Z-AUC (measured here: PEO4 Z-AUC) stood at 1.3.

`COc1cc(Nc2c(C#N)cnc3cc(OCCCN4CCN(C)CC4)c(OC)cc23)c(Cl)cc1Cl`: the Z-AUC was 0.106 (inactive). The Z-AUC under setting [1] worked out at 0.26. Further, the Z-AUC (measured here: PEO4 Z-AUC) is 0.9.

The record behind these values is PubChem BioAssay (NCATS).
